Reference: PubChem BioAssay (NCATS)
Results filed as inconclusive are left out. The source made the active and inactive calls. The call rests on the fitted dose curve; in most records, active means well fitted inhibition curve with a large enough effect; inconclusive means small, poorly fitted or top-dose-only effect; inactive means flat fitted curve, though single readings scatter.

How the values were obtained:
Assay in all cases: Cytotoxic Profiling of Annotated Libraries Using Quantitative High-Throughput Screening (AID 1296008); further: nearly all actives have a fitted effect of over 60% in size
Conditions in all cases: Five cell lines viability, CellTiter-Glo ATP luminescence, 48-72 h; max response: stronger effect = lower value
CRL-7250 = normal cell line; test system: CRL-7250
Procedure, shortened: (§1)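 Compounds were pin-transferred onto cells and incubated 48 or 72 hr at 37 degree Celsius, 95% humidity. CellTiter-Glo was added, plates sat 10 min at room temperature, then ATP-coupled luminescence was imaged as the viability read-out.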

HEK293 = test system: HEK293
Procedure, shortened: as §1

HaCat = test system: HaCat
Procedure, shortened: as §1

KB-3-1 = test system: KB-3-1
Procedure, shortened: as §1

NIH3T3 = test system: NIH3T3
Procedure, shortened: as §1
On the % scale 0 is the no-effect control and ±100 the full control effect; potency means the concentration at half of the fitted maximal effect.

C/C=C/C=C/C=C/C(=O)N(C)C(C(=O)NC(C)C(=O)N1CCCC1C(N)=O)C(C)C (stereo not given)
inactive: max response (CRL-7250) -4.46% | max response (HEK293) 2.9% | outcome (HaCat) | outcome (KB-3-1) | max response (NIH3T3) 0.323%

O=C(O)c1ccnc2cc(C(OCC3CCC(F)(F)CC3)c3ccccc3Cl)[nH]c12 (stereo not given)
inactive: max response (CRL-7250) 2.57% | max response (HEK293) 4.55% | max response (HaCat) -20.6% | max response (KB-3-1) 8.39% | outcome (NIH3T3)

Cc1ccc(C)c(S(=O)(=O)n2cnc3ccccc32)c1
inactive: max response (CRL-7250) -12.1% | max response (HEK293) -10.9% | outcome (HaCat) | outcome (KB-3-1) | outcome (NIH3T3)

COC(=O)C1=COC(OC2OC(CO)C(O)C(O)C2O)C2C(C)C(OC(=O)/C=C/c3ccc(O)cc3)C(O)C12 (stereo not given)
inactive: max response (CRL-7250) 0.486% | max response (HEK293) -0.112% | outcome (HaCat) | max response (KB-3-1) 1.09% | max response (NIH3T3) -1.55%

CSC(=O)OCC1=C[C@@H]2OC(=O)C3=CO[C@@H](O[C@@H]4O[C@H](CO)[C@@H](O)[C@H](O)[C@H]4O)[C@H]1[C@@H]32
inactive: max response (CRL-7250) -1.2% | max response (HEK293) -0.187% | outcome (HaCat) | outcome (KB-3-1) | max response (NIH3T3) 1.53%

COc1cc(OC)cc(-c2ccc3c(-c4ccc(F)cc4)[nH]nc3n2)c1
inactive: outcome (CRL-7250) | max response (HEK293) -28% | outcome (HaCat) | outcome (KB-3-1) | max response (NIH3T3) 0.976%

CCC[C@H](N[C@@H](C)C(=O)N1[C@H](C(=O)O)C[C@@H]2CCCC[C@@H]21)C(=O)O
inactive: max response (CRL-7250) -2.24% | max response (HEK293) 3.79% | outcome (HaCat) | max response (KB-3-1) -5.15% | max response (NIH3T3) -10.2%

COc1ccc(C(=O)CC(=O)O)c2c1C=CC(C)(C)O2
inactive: outcome (CRL-7250) | max response (HEK293) -7.49% | outcome (HaCat) | max response (KB-3-1) 7.77% | max response (NIH3T3) -1.38%

OC[C@H]1O[C@@H](Oc2cc(O)cc(-c3cc4ccc(O[C@@H]5O[C@H](CO)[C@@H](O)[C@H](O)[C@H]5O)cc4o3)c2)[C@H](O)[C@@H](O)[C@@H]1O
inactive: max response (CRL-7250) -9.86% | max response (HEK293) -2.42% | outcome (HaCat) | max response (KB-3-1) 0.0792% | max response (NIH3T3) -3.34%

C[C@@H]1O[C@@H](O[C@H]2[C@H](Oc3cc(O)c(C(=O)CCc4ccc(O)cc4)c(O)c3)O[C@H](CO)[C@@H](O)[C@@H]2O)[C@H](O)[C@H](O)[C@H]1O
inactive: max response (CRL-7250) 2.09% | max response (HEK293) -1.52% | outcome (HaCat) | outcome (KB-3-1) | outcome (NIH3T3)

C/C=C/C1OC2=C(C(=O)OC2(C)O)C(O)C1O (stereo not given)
inactive: max response (CRL-7250) -6.2% | max response (HEK293) -1.4% | max response (HaCat) 2.04% | max response (KB-3-1) -1.78% | outcome (NIH3T3)

Cc1cc(CNC(=O)c2cc(C(=O)NCc3ccc(F)c(C)c3)ncn2)ccc1F
inactive: max response (CRL-7250) 4.78% | max response (HEK293) 1.88% | max response (HaCat) -0.507% | outcome (KB-3-1) | outcome (NIH3T3)

CC(=C\C(C)O)/C=C(\C)C(=O)CC1CC(CC(N)=O)CC(=O)O1 (stereo not given)
inactive: outcome (CRL-7250) | max response (HEK293) 1.11% | outcome (HaCat) | outcome (KB-3-1) | outcome (NIH3T3)

C=C1CC[C@@]2(OC1)O[C@H]1CC3[C@@H]4CC=C5C[C@@H](O)C[C@@H](O[C@@H]6OC[C@H](O)[C@H](O)[C@H]6O[C@@H]6O[C@@H](C)[C@H](O)[C@@H](O)[C@H]6O)[C@]5(C)C4CC[C@]3(C)[C@H]1[C@@H]2C (stereo not given in full)
inactive: outcome (CRL-7250) | max response (HEK293) -17.1% | outcome (HaCat) | outcome (KB-3-1) | outcome (NIH3T3)

CC(C(=O)Nc1cc(C#N)ccc1CCCC(=O)O)c1ccc(F)c2ccccc12 (stereo not given)
inactive: max response (CRL-7250) -4.54% | max response (HEK293) -6.85% | max response (HaCat) -4.32% | max response (KB-3-1) 5.51% | outcome (NIH3T3)

C=CC(C)(CC/C=C(\C)C(=O)OC)OC1OC(COC(=O)CC(C)(O)CC(=O)O)C(O)C(O)C1O (stereo not given)
inactive: max response (CRL-7250) -11.6% | outcome (HEK293) | max response (HaCat) 3.32% | max response (KB-3-1) 1.2% | max response (NIH3T3) -0.702%

C[C@H]1[C@H](C)C[C@@H](C(=O)O)C2CC[C@]3(C)C(=CC[C@@H]4[C@@]5(C)CC[C@H](O)C(C)(C)[C@@H]5CC[C@]43C)[C@@H]21 (stereo not given in full)
active: Potency (HEK293) 25.9 µM
inactive: max response (CRL-7250) -4.25% | outcome (HaCat) | max response (KB-3-1) 8.63% | outcome (NIH3T3)

CC(=O)OC[C@]12[C@@H](OC(=O)c3ccoc3)C[C@@H]3[C@@H](OC(C)=O)[C@]1(OC3(C)C)[C@@](C)(O)C[C@H](OC(=O)c1ccoc1)[C@@H]2OC(=O)c1ccoc1
inactive: max response (CRL-7250) -3.29% | max response (HEK293) -2.85% | outcome (HaCat) | max response (KB-3-1) 2.58% | outcome (NIH3T3)

CC(C)=C1CC2C(CCC2(C)O)C(C)(O)CC1=O (stereo not given)
inactive: outcome (CRL-7250) | max response (HEK293) -3.11% | max response (HaCat) -16.7% | outcome (KB-3-1) | outcome (NIH3T3)

Cc1oc(S(=O)(=O)N2CCCCC2)cc1NC(=O)Nc1ccccc1
inactive: outcome (CRL-7250) | max response (HEK293) -1.71% | outcome (HaCat) | outcome (KB-3-1) | max response (NIH3T3) -1.71%
